# High-throughput results (PubChem BioAssay)
# mut p53 react: restores mutant p53 pathway signaling in SW480 cells; activation, % at 9.98 µM; SW480 PUMA-promoter luciferase, p53 mutant reactivation; AID 624151; hit rate 1.5% among 28,000; in the data active = activation above about 52%
# p53 mut binder: binds human mutant p53 on microarray. small molecule microarray binding, anti-GST fluorescence. calls only. hit rate 0.4% among 17,000;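 active = compounds whose four printed spots each glow above background more than chance allows, each with a p-value under 7%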
# Myc binder: binders of human c-Myc | P01106 | small molecule microarray, His-c-Myc binding, anti-His fluorescence | calls only | hit rate 1.5% among 17,000 | AID 624141;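 active = spot fluorescence over background with P-value below 7% in all four replicate spots, showing protein binding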;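 also: score is binary with 100 for all four spots passing and 0 otherwise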
# STAT3 binder: binds human STAT3 on microarray | P40763 | Small molecule microarray, His-STAT3 binding, anti-His fluorescence | calls only | hit rate 0.2% among 17,000;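 active = compounds whose four printed spots each show fluorescence over background unusually high for their array block, chance value under 7%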
# Target sequence (P40763 whole entry, looked up): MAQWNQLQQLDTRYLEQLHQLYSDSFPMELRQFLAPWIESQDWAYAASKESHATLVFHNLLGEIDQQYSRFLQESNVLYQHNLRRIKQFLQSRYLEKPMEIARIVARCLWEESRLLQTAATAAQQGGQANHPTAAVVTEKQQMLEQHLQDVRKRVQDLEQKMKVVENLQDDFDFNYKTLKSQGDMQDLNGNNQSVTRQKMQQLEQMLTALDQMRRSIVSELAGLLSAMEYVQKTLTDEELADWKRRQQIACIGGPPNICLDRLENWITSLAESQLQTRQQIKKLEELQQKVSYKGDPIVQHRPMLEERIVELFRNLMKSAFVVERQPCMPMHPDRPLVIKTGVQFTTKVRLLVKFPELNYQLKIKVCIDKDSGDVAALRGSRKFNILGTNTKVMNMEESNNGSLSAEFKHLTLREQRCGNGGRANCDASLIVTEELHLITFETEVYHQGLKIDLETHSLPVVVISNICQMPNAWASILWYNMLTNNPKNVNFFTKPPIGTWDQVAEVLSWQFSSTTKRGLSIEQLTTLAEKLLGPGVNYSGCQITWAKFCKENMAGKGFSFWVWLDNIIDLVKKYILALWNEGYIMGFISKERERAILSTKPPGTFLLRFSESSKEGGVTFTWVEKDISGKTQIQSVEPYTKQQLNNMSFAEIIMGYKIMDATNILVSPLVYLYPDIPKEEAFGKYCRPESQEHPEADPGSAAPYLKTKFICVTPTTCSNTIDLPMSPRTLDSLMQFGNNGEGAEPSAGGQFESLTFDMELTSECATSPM
# NFkB SMM: binds human NF-kappa-B p105 on microarray. P19838. Small molecule microarray, anti-His fluorescence binding. calls only. hit rate 1.3% among 17,000. AID 624139;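 active = spot fluorescence over background significantly raised, with a chance value under 7% in all four replicate spots of the compound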;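 also: probe protein is his-tagged human p50 processed subunit at 1 µg/ml; raw spot fluorescence signals with no normalization applied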
# * = called active by the depositor; i = inactive; / = not tested or not shown; + = active, no number. Compounds with a hit are over-represented: about 2.6% of the library has one in this group of screens.
SMILES,mut p53 react,p53 mut binder,Myc binder,STAT3 binder,NFkB SMM
c1ccc(-c2noc(COc3cccc4ccccc34)n2)nc1,87*,/,/,/,/
C[C@H](CO)N1C[C@H](C)[C@@H](CN(C)CC2CC2)OCCCC[C@H](C)Oc2ccc(NC(=O)Nc3cccc4ccccc34)cc2C1=O,/,i,i,i,+
COc1ccc(C#Cc2ccc3c(c2)[C@]2(C(=O)N3)[C@H](c3ccc(OCCO)cc3)N3[C@H](c4ccccc4)[C@H](c4ccccc4)OC(=O)[C@H]3[C@@H]2C(=O)N2CCc3cc(OC)c(OC)cc3C2)cc1,/,i,i,i,+
c1ccc(Cn2c(SCCN3CCOCC3)nc3ccccc32)cc1,8,i,+,i,i
CNC[C@@H]1Oc2ccc(NC(=O)C3CC3)cc2C(=O)N([C@H](C)CO)C[C@H]1C,9,i,+,i,+
CCOC(=O)c1ccc(NC(=O)CSc2nc(C)cc(C(F)(F)F)n2)cc1,-4,/,/,/,/
COc1ccc(OC)c(S(=O)(=O)ON2C(=O)c3ccccc3C2=O)c1,-8,i,+,i,i
COc1cc2c(cc1OC)CN(C(=O)[C@@H]1[C@H]3C(=O)O[C@H](c4ccccc4)[C@H](c4ccccc4)N3[C@H](c3ccccc3OCCO)[C@@]13C(=O)Nc1ccc(C#CCNC(N)=O)cc13)CC2,/,i,i,i,+
Cc1ccc(-c2noc(CSc3nnc(C)n3-c3cccc(C)c3)n2)cc1,2,/,/,/,/
O=C(COc1ccc([N+](=O)[O-])cc1)Nc1cccc(O)c1,117*,/,/,/,/
C[C@H]1CCCCO[C@H](CN(C)C(=O)c2ccccc2)[C@@H](C)CN([C@@H](C)CO)C(=O)c2cc(NC(=O)Nc3ccc4c(c3)OCO4)ccc2O1,-25,+,i,i,i
C[C@@H]1CCCCO[C@@H](CN(C)C(=O)C2CCCCC2)[C@@H](C)CN([C@H](C)CO)C(=O)c2cc(NS(=O)(=O)c3cccs3)ccc2O1,-2,i,+,i,+
Cn1c(SCCCN2C(=O)c3cccc4cccc(c34)C2=O)nnc1-c1cccs1,35,/,/,/,/
COc1ccc(C(=O)CSc2nnc(CC(C)O)n2C)cc1 (configuration not stated),1,i,i,i,i
Cc1ccc(S(=O)(=O)NCCC(=O)Oc2ccc3c(=O)c(-c4ccc(F)cc4)coc3c2)cc1,105*,i,i,i,i
O=C(CNC(=O)c1cn(-c2ccccc2)nc1-c1ccccc1)c1ccccc1,121*,i,i,i,i
C[C@@H]1CN([C@@H](C)CO)C(=O)c2cccc(NC(=O)Nc3ccc(C(F)(F)F)cc3)c2O[C@H]1CN(C)S(=O)(=O)c1cn(C)cn1,20,i,+,i,+
C[C@@H]1CN([C@@H](C)CO)C(=O)c2cc(NC(=O)Nc3cccc4ccccc34)ccc2O[C@@H](C)CCCCO[C@@H]1CN(C)C,-3,i,i,i,i
N#Cc1ccc(NC(=O)CCC(=O)O)cc1,-6,i,i,i,i
O=C(CSc1ncnc2scc(-c3ccc(Cl)cc3)c12)NCC1CCCO1 (configuration not stated),12,i,i,i,i
O=C(CSc1nnc(-c2ccco2)o1)c1ccc(Oc2ccccc2)cc1,8,/,/,/,/
C[C@@H]1CCCCO[C@H](CN(C)C(=O)CCC(F)(F)F)[C@@H](C)CN([C@H](C)CO)C(=O)c2cc(NS(=O)(=O)c3cccs3)ccc2O1,-5,i,i,i,i
COc1ccc(CN(C)C[C@H]2OCCCC[C@H](C)Oc3ccc(NC(=O)Nc4c(C)noc4C)cc3C(=O)N([C@H](C)CO)C[C@@H]2C)cc1,17,i,+,i,i
COc1ccc(NC(=O)c2ccc(OC(C)C(=O)Nc3ccccc3C(F)(F)F)cc2)cc1Cl (configuration not stated),-2,/,/,/,/
S=C(NCC1CCCO1)Nc1cnn(Cc2ccc(Cl)cc2)c1 (configuration not stated),-3,i,+,i,i
SMILES,mut p53 react,p53 mut binder,Myc binder,STAT3 binder,NFkB SMM
Cc1ccc(NC(=O)CSc2nnnn2C)c(C)c1,4,/,/,/,/
COc1ccc(OCC(=O)Nc2cccc(-c3cnc4ccccc4n3)c2)cc1,92*,/,/,/,/
C[C@H]1CCCCO[C@H](CN(C)Cc2ccncc2)[C@@H](C)CN([C@@H](C)CO)C(=O)c2cc(NC(=O)Nc3ccccc3)ccc2O1,-2,i,i,i,i
COC(=O)C1=C2CC[C@H](CO)NC(=O)N[C@H](Cc3ccccc3)C(=O)NCc3cn(nn3)C[C@@H](Cc3ccccc3)NC(=O)c3oc(c(C(=O)OC)c3C(=O)OC)CC[C@H](CO)NC(=O)N[C@H](Cc3ccccc3)C(=O)NCc3cn(nn3)C[C@@H](Cc3ccccc3)NC(=O)C(=C1C(=O)OC)O2,/,i,i,+,i
Cc1ccccc1OC(C)c1nc(-c2ccccn2)no1 (configuration not stated),116*,/,/,/,/
C[C@@H]1CN([C@@H](C)CO)C(=O)c2cc(NC(=O)NC3CCCCC3)ccc2O[C@H]1CN(C)C(=O)NC1CCCCC1,10,i,+,i,i
O=C(CN1C(=O)c2cccc3cccc1c23)Nc1ccccc1C(=O)N1CCCC1,-9,/,/,/,/
CSc1cccc(NC(=O)CSc2nnc(-c3cccc(C)c3)o2)c1,103*,/,/,/,/
Cc1sc(NC(=S)NC(=O)Cc2cccc3ccccc23)c(C(N)=O)c1C,0,i,i,i,i
C[C@@H]1CN([C@H](C)CO)C(=O)c2cccc(NC(=O)Nc3ccc(C(F)(F)F)cc3)c2O[C@H]1CN(C)C(=O)NC1CCCCC1,-16,i,+,+,+
O=C(O)CCn1nc(-c2ccc(F)cc2)ccc1=O,11,/,/,/,/
COc1ccccc1CN1C(=O)c2ccccc2[C@](Cc2ccccc2I)(C(=O)NCC(C)C)[C@@H]1c1ccc(CO)cc1,/,i,i,i,i
CC(=O)Nc1ccc(NC(=O)CN(c2ccc(F)cc2)S(C)(=O)=O)cc1,-6,/,/,/,/
COc1ccc(NC(=O)c2ccco2)c(NC(=O)CSc2ccc(Cl)cc2)c1,-7,/,/,/,/
COc1ccc(-n2c(SCCCN3C(=O)c4cccc5cccc(c45)C3=O)nnc2-c2ccncc2)cc1,-3,/,/,/,/
Cc1sc(NC(=O)c2cnccn2)c(C(N)=O)c1-c1ccccc1,99*,/,/,/,/
Cc1cc(N(CC(=O)Nc2ccc(F)c(Cl)c2)S(C)(=O)=O)ccc1Br,-9,/,/,/,/
Cc1cccc(C)c1OCC(=O)Nc1ccccc1C(=O)NC1CCCCC1,12,i,i,i,i
Nc1nc(CSc2ccccn2)nc(Nc2ccccc2)n1,89*,/,/,/,/
Cc1nn(CC(O)COc2ccc3cc(Br)ccc3c2)c(C)c1Cl (configuration not stated),7,/,/,/,/
CCOC(=O)c1cnc2c(C)c(C)ccc2c1NCCN(C)C,42,+,i,i,i
C=C1CCC2(C(=O)O)CCC3(C)C(=CCC4C5(C)C[C@@H](O)[C@H](O)C(C)(CO)C5CCC43C)C2C1C (some centres not stated),12,i,+,i,+
Cc1sc(NC(=S)NC(=O)c2ccco2)c(C(N)=O)c1C,59*,/,/,/,/
C[C@@H]1CN([C@H](C)CO)C(=O)Cc2cc(NC(=O)Nc3ccc(C(F)(F)F)cc3)ccc2O[C@@H]1CN(C)Cc1ccncc1,-42,i,+,i,+
